# Compound activity (PubChem)
# A selection: hits, their analogues and other compounds. The true share with any hit is near 2.7%.
# SKN-1 block – suppressors of acrylamide-induced Pgst-4::GFP reporter in worms, primary screen, SKN-1 inhibitor project, whole organism, uHTS, GFP/RFP fluorescence ratio, strain VP596; C. elegans VP596 Pgst-4::GFP/RFP ratio, 24 h; inhibition, % at 21.8 µM; actives 0.49% (n = 360,000); AID 624304, 2012;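 active means interference check ratio from 0.5 to 1.5 plus GFP to RFP signal ratio inhibition reaching or exceeding a fixed threshold, cut at about 30% in these data, passing the limit was not always enough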
# ATG4B inhibitor – ATG4B protease inhibitors, primary screen, biochemical, fluorescence, uHTS; Cysteine protease ATG4B (Homo sapiens), Q9Y4P1; ATG4B cleavage of LC3-PLA2, NBD-HPC fluorescence, 1 h; inhibition, % at 8.33 µM; actives 0.51% (n = 340,000); AID 504462, 2011; in the data active means inhibition above about 40%
# CFTR F508del cor – F508del CFTR correction, initial screen, CFBE line, single point. activity (quench increase), % at 7.58 µM. CFBE cells, YFP halide quenching; stimulated with forskolin plus potentiator P3; % fluorescence drop versus neutral controls. actives 0.36% (n = 350,000). AID 720511, 2013;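 active means mean added fluorescence quench of at least 8% versus neutral control, with both replicates also reaching 8%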;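 further: cells transiently co-express mutant CFTR-F508del with the halide-sensitive YFP; corrector assay measuring rescue of mutant channel to the surface after 24 h compound exposure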
# MPTP block – mitochondrial permeability transition pore inhibitors, primary screen, biochemical, isolated mouse mitochondria, absorbance | Ca2+ swelling absorbance, 30 min | inhibition, % at 10 µM | actives 1.4% (n = 360,000) | AID 602449, 2012;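 active means inhibition of 50% or more, scaled per plate between neutral and stimulator controls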;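 further: 0% = DMSO wells given calcium and 100% = 1 mM EGTA wells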
# NRP1-CendR mod – modulators of CendR peptide binding to NRP-1, primary screen, biochemical, fluorescence polarization, uHTS | Neuropilin-1 (Homo sapiens), O14786 | FAM-RPARPAR peptide binding to NRP-1 | inhibition, % at 25 µM | actives 0.85% (n = 360,000);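 active means inhibition or corrected inhibition above about 18%, plus a signal ratio from 0.5 to 1.5, limit read from the data, passing the limit was not always enough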
# The depositor's hits bear a star; x = not tested or not shown.
SMILES,SKN-1 block,ATG4B inhibitor,CFTR F508del cor,MPTP block,NRP1-CendR mod
COc1ccc(C#Cc2ccc3c(c2)O[C@@H](CN(C)C(C)=O)[C@H](C)CN([C@H](C)CO)S3(=O)=O)cc1,x,x,-1,x,x
O=C(O)c1ccc(CSc2nnc(COc3ccccc3)o2)cc1,-4,9,-2,-1,22*
Cc1cc(NC(=O)c2ccco2)ccc1-n1cnnn1,61*,-2,x,3,9
Cc1cc(C(=O)NC(C)C2CCCO2)cs1 (stereo not drawn),5,-5,-1,-1,44*
c1ccc(CSc2ncnc3sccc23)cc1,43*,-6,x,1,7
N#C[C@H]1[C@H](c2ccc(C#CC3CCCCC3)cc2)[C@@H](CO)N1C(=O)Nc1ccc(F)cc1,x,x,1,x,x
O=C(c1cccc(S(=O)(=O)N2CCOCC2)c1)N1CCCC(C(F)(F)F)C1 (stereo not drawn),16,-8,10*,0,16
Cc1ccc(-c2ccc([C@H]3[C@H](CO)N4C(=O)CN(C(=O)c5cccnc5)C[C@@H]34)cc2)cc1,x,x,0,x,x
C[C@@H]1CN([C@@H](C)CO)C(=O)c2cccc(NS(=O)(=O)c3cn(C)cn3)c2O[C@H]1CN(C)S(=O)(=O)c1cccs1,x,x,0,x,x
O=C(c1cccs1)N1CCc2c([nH]c3ccccc23)C1c1ccc(Cl)cc1 (stereo not drawn),50*,0,x,0,8
CC(=O)N1CCN(c2ccc(NCc3ccccc3)cc2)CC1,38*,0,x,-1,15
COc1c(O)cccc1[C@H](O)C1CCN(CCc2ccc(F)cc2)CC1,4,-4,4,0,43*
O=C(CSc1nc2ccc(Cl)cc2[nH]1)NCCc1ccccc1,8,5,-2,-17,28*
N#Cc1ccc(-c2ccc(OCC(=O)Nc3cccnc3)cc2)cc1,8,-1,1,16,-11
COc1ccc(NC(=O)Nc2ccc3c(c2)C(=O)N([C@@H](C)CO)C[C@@H](C)[C@@H](CN(C)S(=O)(=O)c2cn(C)cn2)OCCCC[C@H](C)O3)cc1,x,x,0,x,x
Oc1ccc(Cl)cc1-c1cc(-c2ccco2)[nH]n1,24,11,x,0,-31
COc1ccc(S(=O)(=O)N(CC(=O)N2CCN(c3ccccc3OC)CC2)c2ccccc2)cc1,37*,-7,x,2,-4
CCCNC(=O)C1(CC2CC(c3ccccc3)=NO2)CCN(C(=O)c2ccccc2)CC1 (stereo not drawn),-1,-8,-2,-1,27*
CCOC(=O)C1(CCOc2ccccc2)CCN(Cc2ccc(OC)c(O)c2)CC1,6,2,5,9,2
CC(Sc1nc2ccccc2s1)C(=O)NCc1ccc2c(c1)OCO2 (stereo not drawn),5,-3,x,1,2
Cc1c(CN2CCN(CC(C)(C)C)C(CCO)C2)[nH]c2ccccc12 (stereo not drawn),0,-4,8,0,0
COc1ccc(-c2csc(NC(=S)NC(=O)/C=C/c3ccco3)n2)cc1Br,-2,10,9.4*,1,-18
COc1cccc2c1C(=O)c1c(O)c3c(c(O)c1C2=O)CC(O)(C(=O)CO)CC3OC1CC(N(C)C)C(O)C(C)O1 (stereo not drawn),83,-23,25*,5,145
CNC(=O)C[C@@H]1CC[C@@H]2[C@H](COC[C@H](O)CN2C(=O)c2ccc3c(c2)OCO3)O1,x,x,0,x,x
O=C(c1cccnc1)N1C[C@@H]2[C@H](c3ccccc31)[C@@H](CO)N2C(=O)Nc1cccc(F)c1,x,x,-3,x,x
SMILES,SKN-1 block,ATG4B inhibitor,CFTR F508del cor,MPTP block,NRP1-CendR mod
C[C@H](CO)N1C[C@H](C)[C@H](CN(C)C(=O)C2CCOCC2)Oc2ncc(-c3cccc(C#N)c3)cc2C1=O,x,x,-1,x,x
CCC1(C2=CCCCC2)C(=O)NC(=S)N=C1N (stereo not drawn),26,2,8.7*,-1,3
COC(=O)C1=C(C)N(Cc2ccccc2)C(=NCCc2ccccn2)N[C@H]1c1cccc(F)c1,37*,5,0,-1,-6
Cc1cc(C(=O)N2CCCC(N3CCN(c4cccc(C(F)(F)F)c4)CC3)C2)nn1C (stereo not drawn),12,8,2,1,5
COc1ccc(CCNC(=O)COC(=O)c2cccs2)cc1,5,-15,-1,2,-11
Cc1ccc(SCCNC(=S)Nc2cc(C)ccc2C)cc1,-8,7,x,0,-10
CCCCN(CCCC)c1ncnc2nc[nH]c12,1,-3,-1,0,22*
Cn1c(=O)oc2cc(S(=O)(=O)Nc3cccc(C(=O)O)c3)ccc21,-3,-4,x,1,-20
CCOC(=O)C1=C(C(=O)OCC)C2N(Cc3ccc(Br)cc3)c3ccccc3[C@@]23C[C@@H](C(=O)OC)N(S(=O)(=O)c2ccc(Br)cc2)C3=N1 (stereo partly drawn),x,x,-9,x,x
OCC1OC(n2ccc3c(NO)ncnc32)C(O)C1O (stereo not drawn),11,3,-3,0,-8
COC(C(=O)C(O)C(C)O)C1Cc2cc3cc(OC4CC(OC5CC(O)C(O)C(C)O5)C(O)C(C)O4)c(C)c(O)c3c(O)c2C(=O)C1OC1CC(OC2CC(OC3CC(O)C(OC)C(C)O3)C(O)C(C)O2)C(O)C(C)O1 (stereo not drawn),21,-3,13*,0,10
O=C(Nc1nc(-c2ccc(Cl)s2)cs1)c1cccs1,48*,35,x,13,-13
N#C[C@H]1[C@@H](c2ccccc2C2=CCCC2)[C@@H](CO)N1C(=O)C1CCCC1,x,x,1,x,x
CCCc1nc2ccc(Cl)cn2c1Cc1ccsc1,-8,x,2,1,28*
CN1C[C@@H](O)COC[C@H]2O[C@@H](CC(=O)NC3CCCC3)CC[C@@H]21,x,x,0,x,x
Cc1noc(C)c1NC(=O)N[C@H]1CC[C@H](CC(=O)Nc2ccccc2)O[C@@H]1CO,x,x,-1,x,x
Cc1cc(N(C)C)ccc1N=Nc1ccc2ncccc2c1,69*,-1,0,3,1
COc1ccc(S(=O)(=O)Nc2ccc3c(c2)C(=O)N([C@H](C)CO)C[C@H](C)[C@@H](CN(C)CC2CCCCC2)OCCCC[C@@H](C)O3)cc1,x,x,1,x,x
CCOC(=O)N1CCN(C(=O)COC(=O)c2oc3ccc(OC)cc3c2C)CC1,1,-11,2,1,23*
Cc1ccc(N=C2NC(=O)/C(=C\c3ccsc3)S2)c(C)c1,14,12,2,13,26*
CCCC#Cc1cnc2c(c1)C(=O)N([C@@H](C)CO)C[C@H](C)[C@@H](CN(C)C(=O)c1cccnc1)O2,x,x,-2,x,x
CCC(c1nnnn1Cc1ccc2c(c1)OCO2)N1CCN(c2ccc(F)cc2)CC1 (stereo not drawn),36*,-2,x,0,2
c1ccc(-n2nnc(-c3nccs3)n2)cc1,36*,1,-1,-1,24
CCOC(=O)C(=NC1CCCCC1)NNc1cccc(C(F)(F)F)c1,7,15,x,18,11
